The list is not random: actives were taken first. Their share in the collection is about 3.3%.
VACV mCherry inh: vaccinia inhibition (mCherry reporter). Vaccinia virus mCherry reporter infection, fluorescence. Potency, µM (highest dose often 36.5 µM), actives largely listed as inhibitors. 0.63% of 310,000 active; calls by dose curve; tested in A549 cells; further: nearly all actives have a fitted effect of over 35% in size
VACV Venus inh: vaccinia inhibition (Venus reporter); 0.46% of 330,000 active; Potency, µM (top dose mostly 36.5 µM), most hits filed as inhibitors; Vaccinia virus Venus reporter expression, fluorescence; calls by dose curve; tested in A549 cells; further: nearly all actives have a fitted effect of over 30% in size
HCV inhibitor: inhibitors of hepatitis C virus infection; Potency, µM (top dose mostly 41.8 µM), hits mostly inhibitors; Huh7.5.1 HCVcc-Cre infection, luciferase reporter, 44 h; 3.4% of 340,000 active; active means well fitted inhibition curve with a large enough effect; inconclusive means small, poorly fitted or top-dose-only effect, or another doubt; inactive means no such curve, though single readings can be large or run the other way
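Cells (1,000/well) were plated 4 h before compound, then infected with HCVcc-Cre virus (~0.5 moi). After 44 h further culture, infection was read as luciferase luminescence following a 15 min substrate incubation at room temperature.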
A number is an active result; – = inactive; ? = inconclusive; · = no result shown; [ ] = another dose, or the depositor's remark.

SMILES | VACV mCherry inh | VACV Venus inh | HCV inhibitor
Cc1ccc(S(=O)(=O)N2CCN(c3ncccn3)CC2)cc1C | – | – | –
CCN(CC)C(=O)Cn1cc(S(=O)(=O)CC(=O)Nc2ccc(C(N)=O)cc2)c2ccccc21 | · | · | 0.56µM
COc1cc(NC(=O)c2ccccc2Cl)c2ncccc2c1 | · | · | 10µM
Cc1ccc(S(=O)(=O)Nc2ccc3ccccc3c2)cc1 | ? | ? | –
Cc1ccc(-c2nnc(Nc3ccc(F)cc3)c3ccccc23)cc1S(=O)(=O)N1CCN(C)CC1 | – | – | ·
CCOc1ccc(NC(=O)CN2CCCC2c2cccs2)cc1S(=O)(=O)N1CCCCC1 (stereo not drawn) | – | – | ?
COc1ccc2[nH]c(C)c(CCN(Cc3cccs3)C(=S)Nc3ccccc3)c2c1 | – | ? | ?
Cc1cccc(C)c1OCC(O)CNC(C)C (stereo not drawn) | – | – | –
COc1ccccc1NS(=O)(=O)c1ccc2oc(SCC(C)=O)nc2c1 | – | – | –
CC(C)C[C@@H](CN1CCC[C@@H]1CN1C(=S)NC[C@@H]1Cc1ccccc1)N1C[C@H](Cc2ccc(O)cc2)N(CC2CCCCCC2)C1=S | – | – | ·
CC1CCN2c3cc(Cl)ccc3CC3(C(=O)OC(C)(C)OC3=O)C2C1 (stereo not drawn) | – | – | ·
O=C(Cn1ccc2cc(S(=O)(=O)N3CCCCCC3)ccc21)NCCc1ccc(Cl)cc1 | – | – | ·
CCOc1ccccc1C(=O)Nc1cccc2cccnc12 | – | – | 11µM
CSCCC(NC(=O)c1ccccc1)C(=O)N/N=C(\C)Cc1ccccc1 (stereo not drawn) | · | · | –
Cc1ccc2[nH]c(=O)c(CN(CC3CCCO3)S(=O)(=O)c3c(C)ccc4nsnc34)cc2c1 (stereo not drawn) | · | · | –
Nc1cc(-c2ccccc2)nn1S(=O)(=O)c1ccc(F)cc1 | 10µM | ? | 10µM
COc1cccc(Oc2cn[nH]c2-c2ccc(OC)cc2O)c1 | ? | ? | 11.2µM
Cc1cc(CN(C)C(=O)C2CCC(=O)N(CCc3cccc(F)c3)C2)on1 (stereo not drawn) | – | – | –
CNC(=O)c1cccc(NC(=O)C(C)c2ccc3cc(OC)ccc3c2)c1 (stereo not drawn) | – | – | –
CSc1cccc(NS(=O)(=O)c2ccc3c(c2)CCN3C(C)=O)c1 | · | · | 5.62µM
Cc1cccc(/C=C/c2nc3ccccc3c(=O)[nH]2)c1 | – | – | –
Cc1cc(Cl)c(S(=O)(=O)N2CCCCCC2)cc1OCC(=O)NC1CCCCC1 | · | · | –
Cc1ccc(C(=O)Nc2ccccc2[N+](=O)[O-])cc1S(=O)(=O)N1CCOCC1 | – | – | –
COc1cccc2c1C(=O)c1c(O)c3c(c(O)c1C2=O)CC(O)(C(C)=NO)CC3OC1CC(N)C(O)C(C)O1 (stereo not drawn) | – | – | ?
COc1ccc(O)c(/C=N/NC(=S)Nc2cccc(S(=O)(=O)N(C)C)c2)c1 | 2µM | ? | ?
SMILES | VACV mCherry inh | VACV Venus inh | HCV inhibitor
CN(C)c1c(Br)cc(C=O)cc1Br | – | – | ·
N/C(=N\OC(=O)c1ccccc1Cl)c1cccc([N+](=O)[O-])c1 | · | · | –
Cc1c(OC(C)C(=O)N[C@H](C(=O)O)c2ccccc2)ccc2c3c(c(=O)oc12)CCCC3 (stereo partly drawn) | – | – | –
COc1ccc(-c2nc3c(c(=O)[nH]c(=O)n3Cc3ccccc3)n2Cc2ccccc2)cc1 | · | · | 12.6µM
Cc1ccc(Oc2cc(NC(=O)CCCn3nc([N+](=O)[O-])cc3C)cc([N+](=O)[O-])c2)cc1 | ? | – | ?
Cc1nnsc1NC(=O)OCc1ccc(Cl)cc1Cl | · | – | –
COc1ccc(N2CCN(C(=O)COC(=O)CCOc3ccccc3C)CC2)cc1 | – | – | –
CCN(CC(=O)Nc1ccccc1OC)C(=O)CSCc1ccc(C)cc1 | – | – | –
CN1C2CCC1/C(=C\c1ccccc1)C(=O)/C2=C\c1ccccc1 | · | · | 13µM
CCn1c2ccccc2c2cc(/C=N/NC(=O)c3cc(O)cc(O)c3)ccc21 | – | – | ?
O=S(=O)(CC(CN1CCCC1)N1CCCC1)c1ccc2ccccc2c1 (stereo not drawn) | · | · | 10µM
O=C(CCc1ccccc1)NNC(=S)NC(=O)c1ccccc1 | – | – | –
CCNC(=O)c1ccc2c(c1)S(=O)(=O)c1ccccc1C2=O | – | – | –
NS(=O)(=O)c1ccc(CCNc2ccn3nc(-c4cccc(C(F)(F)F)c4)cc3n2)cc1 | 8.9µM | ? | ·
CCCCn1cc(S(=O)(=O)c2ccc(Cl)cc2)c(=O)c2cc(F)c(N3CCCCC3)cc21 | – | – | ·
CCCCn1cc2c(c1-c1ccccc1Br)c(=O)n(C)c(=O)n2C | – | – | ·
O=C(CN1CCN(S(=O)(=O)c2ccccc2F)CC1)N1CCc2ccccc2C1 | – | – | –
COc1ccccc1N1CCN(C(=O)c2ccc3nc[nH]c3c2)CC1 | – | – | –
CCCCC/C=C\C\C=C/C=C/C=C/[C@@H](SC[C@H](NC(=O)CC[C@H](N)C(=O)O)C(=O)NCC(=O)O)[C@@H](O)CCCC(=O)O | –[0.293 µM] | –[0.293 µM] | ·
CCc1ccc(OCCCCn2c(CCNC(=O)C3CCCCC3)nc3ccccc32)cc1 | – | ? | ·
CC1CCC(NC(=O)COC(=O)c2cccnc2Cl)CC1 (stereo not drawn) | · | · | –
COC(=O)c1[nH]c2cc(OC)c(OC)cc2c1/C=N/Nc1ccccc1 | · | · | 10µM
C=C1[C@@H](O)CN(Cc2ccc(OC)cc2)S1(=O)=O | ? | 28.2µM | ·
COCCn1c(=NC(=O)CSCC(=O)N2CCOCC2)sc2cc(C)ccc21 | – | – | –
Cc1c(C(=O)N(C)Cc2nccs2)sc2ncnc(NCC3CCCO3)c12 (stereo not drawn) | – | – | ·
SMILES | VACV mCherry inh | VACV Venus inh | HCV inhibitor
CCN(CC)S(=O)(=O)c1ccc(N/N=C/c2cc(OC)ccc2O)nc1 | 2µM | ? | 2.82µM
Cc1nn(C)cc1C(=O)/C=C/c1ccc([N+](=O)[O-])cc1 | – | – | 22µM
O=[N+]([O-])c1ccc(N2CCCC(C(F)(F)F)C2)c2ccncc12 (stereo not drawn) | 2.82µM | 7.94µM | 10µM
C[C@H](CO)NC(=O)[C@H](C)[C@H]1C[C@]1(C)[C@H](NC(=O)OCc1ccccc1)c1ccccc1 | – | – | –
CCCCCCn1c(SCC(=O)OC)nc2c1c(=O)[nH]c(=O)n2C | – | – | 5.01µM
Cc1nn(-c2ccc(F)cc2)c(C)c1CNC(=O)c1ccc(-n2cc(NC(=O)c3ccoc3)cn2)cc1 | – | – | ·
CCC(CC)N=C1NS(=O)(=O)c2cc([N+](=O)[O-])ccc21 | 13µM | ? | –
COc1cc(-c2cc(C)c3cccc(OC)c3n2)cc2c1OCCN(C(=O)CCn1ccc(C)n1)C2 | – | – | ·
Cc1c(-c2nc(N)nc(Nc3ccc(F)cc3)n2)oc2ccccc12 | · | ? | 10µM
CC1=C(C(=O)N(C)C)CC(CC(=O)NCc2cccc3ccccc23)C(=O)N1CCC1=CCCCC1 (stereo not drawn) | – | – | ·
